# According to PubChem BioAssay (NCATS):
# Results filed as inconclusive are left out. Activity calls are given as the source filed them. Calls come from the whole dose curve; as a rule, active = well fitted cell-killing curve with a large enough effect; inconclusive = small, poorly fitted or top-dose-only effect, or effect the other way; inactive = no such curve, though single readings can be large or run the other way.
# Assay: Quantitative High-Throughput drug screen in 47 multiple myeloma cell lines against the NCATS MIPE library collection: KMS28BM_JCRB cell viability assay (AID 1919874); note: nearly all actives have a fitted effect of over 35% in size
# Settings: CellTiter-Glo ATP, 48 h; series mostly up to 45.8 µM
# Text: PI: Beverly A. Mock Ph.D.
# Laboratory of Cancer Biology and Genetics,
# Center for Cancer Research, National Cancer Institute,
# National Institute of Health, Bethesda, Maryland
# Drug resistance and disease progression are common in multiple myeloma (MM) patients, underscoring the need for new therapeutic combinations. […] We hypothesized that effective combinations would reduce MYC expression and enhance p16 activity. […] These preclinical data identify potentially useful drug combinations for evaluation in drug-resistant MM and reveal potential mechanisms of combined drug sensitivity.
# Described herein is the primary MIPE qHTS used to cherrypick compounds. Validated compounds were then further tested for potential synergistic activiy.
# [1] Peat TJ, Gaikwad SM, Dubois W, Gyabaah-Kessie N, Zhang S, Gorjifard S, Phyo Z, Andres M, Hughitt VK, Simpson RM, Miller MA, Girvin AT, Taylor A, Williams D, D'Antonio N, Zhang Y, Rajagopalan A, Flietner E, Wilson K, Zhang X, Shinn P, Klumpp-Thomas C, McKnight C, Itkin Z, Chen L, Kazandijian D, Zhang J, Michalowski AM, Simmons JK, Keats J, Thomas CJ, Mock BA. Drug combinations identified by high-throughput screening promote cell cycle transition and upregulate Smad pathways in myeloma. Cancer Lett. 2023 Aug 1;568:216284. doi: 10.1016/j.canlet.2023.216284. Epub 2023 Jun 24. PMID: 37356470; PMCID: PMC10408729.
# SEQUENCE No. (e.g., 1, 2, 3, etc.); […] (e.g., Cells, Incubation, Reagent, etc.); VALUE and DESCRIPTION.
# 1; Cells; 5 uL; white, solid bottom 1536-well Greiner assay plate.
# 2; Compounds; 23 nL; Kalypsis pin tool (Wako USA) equipped with a 1536-well pin head to transfer to the assay plates.
# 3; Incubation; 48 hours; 37C incubation.
# 4; Reagent;5uL; CellTiter Glo (Promega).
# 5; Detector; 425V; Luminescence; Viewlux PerkinElmer.
# NOTES (numbers refer to Sequence numbers above)
# 1. The cell-based screening methods employed in this study were like those previously published. Briefly, the corresponding myeloma cell lines were screened in 1,536-well plates with 500 cells, 5-uL per well for inhibition of cell viability (assessed by measuring ATP levels with CellTiterGlo).
# 2. NCATS MIPE 4.0 library of approved and investigational drugs were added using the Kalypsis pin tool. Wells treated with DMSO only for 100% viability and media only for 0% viability were used as controls.
# 3. The assay plates were covered and incubated for 48 hours in a 37C, 5% CO2 incubator with controlled humidity.
# 4. After 48 hours, CellTilter-GloTM luminescent substrate mix (Promega) reagent was added to the assay plate and plates we incubated for 5 min at room temperature.
# 5. Signal was measured as median relative luminescence units on a ViewLux (PerkinElmer) multiplate reader.
# [1] Heske CM, Davis MI, Baumgart JT, Wilson K, Gormally MV, Chen L, Zhang X, Ceribelli M, Duveau DY, Guha R, Ferrer M, Arnaldez FI, Ji J, Tran HL, Zhang Y, Mendoza A, Helman LJ, Thomas CJ. Matrix Screen Identifies Synergistic Combination of PARP Inhibitors and Nicotinamide Phosphoribosyltransferase (NAMPT) Inhibitors in Ewing Sarcoma. Clin Cancer Res. 2017 Dec 1;23(23):7301-7311. doi: 10.1158/1078-0432.CCR-17-1121. Epub 2017 Sep 12. PMID: 28899971; PMCID: PMC6636827.
# Potency is the fitted concentration of half-maximal effect.
row,SMILES,Potency
1,O=C1Nc2ccc(I)cc2C1=Cc1cc(Br)c(O)c(Br)c1,inactive
2,O=c1[nH]c(=O)n([C@H]2C[C@@H](O)[C@@H](CO)O2)cc1C(F)(F)F,9.35 µM (active)
3,CNC(=O)c1ccc2c(C(=Nc3cccc(CN(C)C)c3)c3ccccc3)c(O)[nH]c2c1,8.33 µM (active)
4,CN(C)CCN(Cc1ccc(Cl)cc1)c1ccccn1,14.8 µM (active)
5,c1ccc(CNc2nc(N3CCOc4ccccc43)nc3c2CCCC3)cc1,inactive
6,Cc1cc2nc3c(=O)[nH]c(=O)nc-3n(CC(O)C(O)C(O)CO)c2cc1C (stereo not given),5.9 µM (active)
7,CCCCC(C)(C)[C@H](O)C=C[C@H]1[C@H](O)CC(=O)[C@H]1CC=CCCCC(=O)O,inactive
8,COc1ccc(Cn2ccc3ccc(C(=O)NO)cc32)cc1,inactive
9,Cc1ccc(NC(=O)c2cccc(N(C)C)c2)cc1NC(=O)c1ccc(O)cc1,5.26 µM (active)
10,Nc1[nH]nc2nnc(-c3c(-c4ccccc4)nn4ccccc34)cc12,0.166 µM (active)
11,O=C1C(CCC(O)c2ccc(F)cc2)C(c2ccc(O)cc2)N1c1ccc(F)cc1 (stereo not given),inactive
12,CCCCN(CCCC)CC(O)c1cc(Cl)cc2c1-c1ccc(Cl)cc1C2=Cc1ccc(Cl)cc1 (stereo not given),23.5 µM (active)
13,COc1cc([C@H]2Oc3cc([C@H]4Oc5cc(O)cc(O)c5C(=O)[C@H]4O)ccc3O[C@H]2CO)ccc1O,10.5 µM (active)
14,CC1(C)CC(=O)c2c(C(F)(F)F)nn(-c3ccc(C(N)=O)c(NC4CCC(O)CC4)c3)c2C1 (stereo not given),0.0372 µM (active)
15,Cc1c(C(=O)Nc2ccc(N3C[C@@H](C)O[C@@H](C)C3)nc2)cccc1-c1ccc(OC(F)(F)F)cc1,inactive
16,COc1c(C)c2c(c(O)c1CC=C(C)CCC(=O)O)C(=O)OC2,2.64 µM (active)
17,O=C(Nc1cccc(C(F)(F)F)c1)Nc1cc(S(=O)(=O)NC2CC2)ccc1-c1ccsc1,20.9 µM (active)
18,OC1CCC(Nc2ncc3nc(Nc4c(F)cc(F)cc4F)n([C@@H]4CCOC4)c3n2)CC1 (stereo not given in full),inactive
19,CN1CC(=O)N2C(Cc3c([nH]c4ccccc34)[C@H]2c2ccc3c(c2)OCO3)C1=O (stereo not given in full),inactive
20,COc1cc2c(cc1Cc1cccc(Cl)c1F)c(=O)c(C(=O)O)cn2[C@H](CO)C(C)C,23.5 µM (active)

row,SMILES,Potency
1,COc1ccc(-c2cc3nccn3c(Nc3ncccc3C(N)=O)n2)cc1OC,6.62 µM (active)
2,Clc1ccc(COC(Cn2ccnc2)c2ccc(Cl)cc2Cl)c(Cl)c1 (stereo not given),20.9 µM (active)
3,Cc1nc(C(=O)NCC(=O)O)c(O)c2ccc(Oc3ccccc3)cc12,inactive
4,CCOC(=O)N1CCN([N+]([O-])=NOc2cc(ON=[N+]([O-])N3CCN(C(=O)OCC)CC3)c([N+](=O)[O-])cc2[N+](=O)[O-])CC1,7.43 µM (active)
5,C[C@H]1[C@H](O)O[C@@H]2O[C@@]3(C)CC[C@@H]4[C@H](C)CC[C@@H]1[C@@]24OO3,13.2 µM (active)
6,CC1(C)C(N(O)C(=O)Nc2ccc(Cl)cc2)N(c2ccc(Cl)cc2)C(=O)N1CC(=O)NN=CC=Cc1ccc([N+](=O)[O-])o1 (stereo not given),8.33 µM (active)
7,COc1cccc(OC)c1-c1cc(C(=O)NC2(C(=O)O)C3CC4CC(C3)CC2C4)nn1-c1ccnc2cc(Cl)ccc12 (stereo not given),inactive
8,CN1CCC[C@H]1CCO[C@](C)(c1ccccc1)c1ccc(Cl)cc1,5.26 µM (active)
9,N#Cc1ccc(Oc2ccc3c(c2)COB3O)cc1,inactive
10,C=CCc1cccc(C=NNC(=O)CN2CCN(Cc3ccccc3)CC2)c1O,7.43 µM (active)
11,Cc1cccc2c1CC[C@H](CN1CCC(c3c(Cl)cccc3Cl)CC1)C[C@@H]2O,14.8 µM (active)
12,C[C@]12CCC3=C4CCC(=O)C=C4CC[C@@H]3[C@H]1CC[C@@]2(O)CC#N,inactive
13,O=C(O)C1=CO[C@@H](O[C@@H]2O[C@H](CO)[C@H](O)[C@H](O)[C@H]2O)[C@@H]2C(CO)=CC[C@H]12,inactive
14,CN(C(Cc1ccc(OS(=O)(=O)c2cccc3cnccc23)cc1)C(=O)N1CCN(c2ccccc2)CC1)S(=O)(=O)c1cccc2cnccc12 (stereo not given),14.8 µM (active)
15,CS(=O)(=O)c1ccc(C2=C(c3ccccc3)C(=O)OC2)cc1,inactive
16,COc1c(C)c2c(c(O)c1CC=C(C)CCC(=O)OCCN1CCOCC1)C(=O)OC2,3.32 µM (active)
17,COc1ccc(-c2cc(=O)c3c(O)cc(O[C@@H]4O[C@H](CO[C@@H]5O[C@@H](C)[C@H](O)[C@@H](O)[C@@H]5O)[C@@H](O)[C@H](O)[C@@H]4O)cc3o2)cc1O,inactive
18,CC(=O)Nc1cccc(-n2c(=O)n(C3CC3)c(=O)c3c(Nc4ccc(I)cc4F)n(C)c(=O)c(C)c32)c1,inactive
19,Cc1cc(OCCCS(C)(=O)=O)cc(C)c1-c1cccc(COc2ccc3c(c2)OC[C@H]3CC(=O)O)c1,20.9 µM (active)
20,Cc1cc(-c2ncc(CC(=O)Nc3ccc(-c4cnccn4)cn3)cc2C)ccn1,inactive
